Assay outcomes from PubChem.
PABP FP inh: PABP poly(A) RNA binding inhibitors, primary screen, biochemical, fluorescence polarization, uHTS; 1% of 290,000 active; AID 2014, 2009; inhibition, % at 35 µM; Polyadenylate-binding protein 1 (Homo sapiens), P11940;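 also: calls also rest on retests at 20 µM and on dose response follow-up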
Target sequence (P11940 whole entry, looked up): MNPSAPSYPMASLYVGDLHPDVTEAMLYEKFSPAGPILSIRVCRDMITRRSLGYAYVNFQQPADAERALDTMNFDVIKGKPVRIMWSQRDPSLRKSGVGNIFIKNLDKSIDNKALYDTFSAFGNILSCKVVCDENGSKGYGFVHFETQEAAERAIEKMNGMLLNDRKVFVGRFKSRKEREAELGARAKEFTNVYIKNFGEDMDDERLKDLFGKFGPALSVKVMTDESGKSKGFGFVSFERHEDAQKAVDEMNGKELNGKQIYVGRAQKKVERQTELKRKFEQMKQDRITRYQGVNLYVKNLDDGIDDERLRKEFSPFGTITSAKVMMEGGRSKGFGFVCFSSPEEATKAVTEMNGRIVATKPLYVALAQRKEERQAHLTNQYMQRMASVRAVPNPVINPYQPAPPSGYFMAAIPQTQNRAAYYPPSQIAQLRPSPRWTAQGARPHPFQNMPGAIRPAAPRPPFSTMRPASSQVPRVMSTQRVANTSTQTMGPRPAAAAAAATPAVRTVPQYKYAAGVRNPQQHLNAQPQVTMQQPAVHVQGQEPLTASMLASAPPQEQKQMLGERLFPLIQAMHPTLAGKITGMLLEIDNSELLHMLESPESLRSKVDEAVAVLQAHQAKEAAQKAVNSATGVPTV
Efflux pump mplx: inhibitors of Candida efflux pumps in yeast, primary screen, S. cerevisiae, Nile Red, multiplex; AID 485275, 2010; inhibition, % at 10 µM; 0.44% of 330,000 active; S. cerevisiae Candida pump triplex;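 active = plate passing quality check with inhibition over a set limit, or well fluorescence over plate mean plus 4 SD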;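 also: Nile Red retained in pooled yeast measured as flow cytometry median fluorescence; higher means more Nile Red kept so more efflux inhibition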
ALR inh: inhibitors of human ALR sulfhydryl oxidase, primary screen, biochemical, H2O2 detection, HRP-luminol luminescence, single point; purified ALR, DTT oxidation; inhibition, % (no concentration beside the values); 3.8% of 290,000 active; AID 485317, 2010;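 active = mean replicate inhibition above about 79%, with every replicate also reaching it, limit read from the data; inconclusive = only one of the two criteria met; inactive = mean below limit and not every replicate reaching it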
MLLE-PAM2 inh: inhibitors of PABP1 MLLE–PAM2 peptide binding, primary screen, biochemical, fluorescence polarization, FITC-PAM2, GST-MLLE. inhibition, % at 20 µM. 0.36% of 360,000 active. Polyadenylate-binding protein 1 (Homo sapiens), P11940; in the data active = inhibition above about 35%, passing the limit was not always enough
UBC9 SUMO inh: inhibitors of in vitro SUMOylation cascade, primary screen, biochemical, HTRF, uHTS. SUMO-conjugating enzyme UBC9 (Homo sapiens), P63279. HTRF SUMOylation assay, SAE1/SAE2 + UBC9. inhibition, % at 35 µM. 0.36% of 290,000 active; in the data active = inhibition above about 50%, passing the limit was not always enough; inconclusive = no clear call, values can overlap the other calls
eIF4H inh: human eIF4H binding inhibitors, primary screen, translation initiation inhibitor project, biochemical, uHTS, fluorescence polarization | inhibition, % at 35 µM | 0.94% of 290,000 active | Eukaryotic translation initiation factor 4H (Homo sapiens), Q15056 | eIF4H fluorescence polarization binding assay;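 also: calls also rest on retests at 20 µM and on dose response follow-up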
Hits are given with their value; . = inactive; ? = inconclusive; / = no result shown; ! = not confirmed by another sample. Compounds with a hit are over-represented: about 4.7% of the library has one in this group of screens. Unless noted, no rule for the calls is given here.

SMILES | PABP FP inh | Efflux pump mplx | ALR inh | MLLE-PAM2 inh | UBC9 SUMO inh | eIF4H inh
CN(C)c1ccc(/C=C2\C(=O)NC(=O)N(Cc3ccc(F)cc3)C2=O)cc1 | 46 | . | / | . | . | ?
c1ccc2c(c1)Sc1ccccc1N2CC1CN2CCC1CC2 (centres undefined) | . | . | 98 | . | . | .
C=CCN1C(=O)c2ccccc2Sc2ccc(C(=O)N3CCC4(CC3)OCCO4)cc21 | . | . | . | . | . | .
Nc1c(C(=O)NCc2ccco2)c2nc3ccccc3nc2n1CCN1CCCCC1 | 104.3 | . | . | . | . | 72.0
CC(=O)Nc1ccc(OCCF)cc1 | . | . | . | . | . | .
CC(C)(C)N1C(=O)NC(=O)/C(=C\c2ccc3c(c2)CCN3CCCCl)C1=O | 25 | . | 90 | . | . | .
C=CC[N+]1(C)CC[C@]23c4c5ccc(O)c4O[C@H]2C(=O)CC[C@@]3(O)[C@H]1C5 (some centres undefined) | / | . | . | . | / | /
CN(C)c1ccc(C2C3C=CC(C3)C2(C#N)C(=O)O)c(Br)c1 (centres undefined) | . | . | . | . | . | .
N[C@@H]1CCCC[C@H]1N.O=C(O)C(=O)O.[Pt] | / | . | . | / | / | /
CNc1ccc2nc3ccccc3[n+](C)c2c1 | ? | 6.0 | / | 86 | . | ?
Oc1ccc(C[C@H]2NCCc3cc(O)c(O)cc32)cc1O | . | . | 99 | . | . | .
O=C(Cc1ccccc1)Oc1cccc(-n2cnnn2)c1 | . | . | 97.9 | . | . | .
CC1(O)CCN2C(=O)CCc3cccc1c32 (centres undefined) | / | . | 97 | . | / | /
O=C1NC(=O)C(=Cc2ccc(Sc3ccccc3)o2)C(=O)N1 | ? | . | . | . | . | ?
CCOc1cc2c(cc1OCC)-n1cccc1C(c1ccc(C(C)C)cc1)NC2 (centres undefined) | . | . | . | . | . | .
CCCCC(=O)N/N=C/c1c(O)n(CC)c(=S)[nH]c1=O | . | . | . | . | . | 55.5
Cc1ccc(/C=C2/C(=O)NC(=O)N(CCc3ccc(F)cc3)C2=O)s1 | . | . | . | . | . | ?
COC1/C=C/C=C(\C)Cc2cc(O)c(Cl)c(c2)N(C)C(=O)CC(OC(=O)C(C)C)C2(C)OC2C(C)C2CC1(O)NC(=O)O2 (centres undefined) | / | / | / | . | / | /
COC(=O)C1=C(c2ccc(F)cc2OCc2ccccc2)C[C@@H]2CC[C@H]1N2C(=O)NCc1ccc([N+](=O)[O-])cc1 | / | . | . | . | / | /
COC(=O)C1=C(c2ccc(OCc3ccccc3)cc2)C[C@@H]2CC[C@H]1N2C(=O)NCc1ccc2c(c1)OCO2 | / | / | / | . | / | /
C=CCn1c(O)c(/C=C2\C=Nc3ccccc32)c(=O)[nH]c1=O | 58 | . | . | . | . | ?
C=C1C(=O)O[C@@H]2C[C@@H](C)[C@@H]3C=CC(=O)[C@@]3(C)[C@@H](OC(=O)CC(=O)O[C@H]3[C@@H]4C(=C)C(=O)O[C@@H]4C[C@@H](C)[C@@H]4C=CC(=O)[C@]43C)[C@H]12 | . | . | . | . | 54 | .
O=C(O)CCn1cc(C=C2C(=O)NC(=O)NC2=O)c(-c2cc3ccccc3oc2=O)n1 | . | . | 97 | . | . | .
CCCNC(=O)N1[C@H]2CC[C@@H]1C(C(=O)OC)=C(c1cccc(C#N)c1)C2 | / | . | . | . | / | /
COc1ccccc1-n1c(O)c(/C=C2\C=Nc3ccccc32)c(=O)[nH]c1=O | ? | . | . | . | . | ?
SMILES | PABP FP inh | Efflux pump mplx | ALR inh | MLLE-PAM2 inh | UBC9 SUMO inh | eIF4H inh
COP(=O)(OC)C(Nc1ccccc1)c1ccccc1 (centres undefined) | . | . | 96 | . | . | .
Cc1cccc(C)c1OP(N)(=O)OCC(F)(F)F (centres undefined) | . | . | . | . | . | .
Cc1ccc(-n2c(C)cc(/C=C3/C(=O)NC(=O)N(C)C3=O)c2C)cc1 | . | . | . | . | . | ?
CNc1cc(Cl)c2nonc2c1[N+](=O)[O-] | . | / | / | 40.0 | . | .
CN1/C(=C\C=C\C2=[N+](C)c3ccc4ccccc4c3C2(C)C)C(C)(C)c2ccccc21 | ? | 106 | / | / | . | ?
COc1ccc(OC)c(N2C(=O)/C(=C/c3ccco3)C(=O)NC2=S)c1 | 68.5 | . | . | / | 94.5 | 62.7
C/C(=N\N1CCN(C)CC1)c1c(O)[nH]c(=O)[nH]c1=O | . | . | . | . | . | .
Cc1ccc(S(=O)(=O)c2nc(-c3ccccc3Cl)oc2N(C)C2CCN(C)CC2)cc1 | / | . | . | . | / | /
C/C(=C\c1ccc(N(C)C)cc1)[N+](=O)[O-] | . | . | / | . | . | .
COCCCNC(=O)c1c(NC(=O)c2ccco2)n(Cc2ccccc2)c2nc3ccccc3nc12 | . | . | . | . | 98 | .
Clc1ccc(-c2nc3ccc(Cl)cn3c2CN2CCCCC2)cc1 | . | . | . | . | . | .
CCCCn1c(O)c(C(CC)=Nc2ccc(C(=O)O)cc2)c(=O)[nH]c1=O | . | . | . | . | . | 62
CO[C@H]1C=C2CCN(C)[C@H]2C2c3cc4c(cc3C(=O)O[C@@H]21)OCO4 (some centres undefined) | / | . | . | . | / | /
O=C(Cc1ccccc1)Oc1cccc(N2C(=O)CCC2=O)c1 | . | . | . | . | . | .
CCN1C(=O)/C(=C\c2ccc([N+](=O)[O-])s2)C(=O)NC1=S | 3.4 | / | / | / | . | 52
CC/C(=N\NC(=S)Nc1ccccc1)c1c(O)[nH]c(=O)[nH]c1=O | . | . | 99 | . | . | .
Cc1c(C=C2C(=O)N(C)C(=S)N(C)C2=O)c2ccccc2n1CC(=O)NCC1CCCO1 (centres undefined) | . | . | . | . | . | .
COCCNC(=O)c1c(NC(=O)c2ccc(Br)o2)n(Cc2ccccc2)c2nc3ccccc3nc12 | . | . | ? | . | 99 | .
CCN(CC)c1ccc(C=C2C(=O)NC(=S)NC2=O)cc1 | . | . | 99 | . | . | .
O=C1NC(=O)C2(Cc3ccccc3N3CCCC32)C(=O)N1 (centres undefined) | . | . | 99 | . | . | .
COc1cc2c(cc1O)CC1c3c(cc(O)c(OC)c3-2)CCN1C (centres undefined) | 20! | . | 99 | . | . | 81!
Nc1ccc(S(=O)(=O)N2CCCCC2c2cccnc2)cc1 (centres undefined) | . | . | 90 | . | . | .
CC(Cc1ccccc1Sc1ccccc1)N(C)C (centres undefined) | . | . | . | . | . | .
